# Data as given in PubChem BioAssay (NCATS).
# Results filed as inconclusive are left out. Active and inactive are the calls of the source. Calls follow the shape of the dose curve; as a rule, active = well fitted cell-killing curve with a large enough effect; inconclusive = small, poorly fitted or top-dose-only effect, or effect the other way; inactive = flat fitted curve, though single readings scatter.
# Tested on: HeLa
# Test: Primary qHTS to identify gynecologic anti-cancer compounds using libraries of approved drugs and bioactive compounds (AID 1345084); also: nearly all actives have a fitted effect of over 55% in size
# Settings: Gynecologic cancer cell panel viability, ATPlite luminescence, 48 h; series mostly up to 57.5 µM; activity change, negative = cytotoxicity: at the top concentration
# Procedure, shortened: (§1)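 In this quantitative HTS, cell killing is estimated from loss of ATP-dependent luciferase light. Cells see five compound concentrations over a 48 h exposure.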
# % is scaled to controls: 0 for no effect and ±100 for the full control effect.
row,SMILES,"activity change, negative = cytotoxicity"
1,C[C@@H](C1=C(CCN(C)C)Cc2ccccc21)c1ccccn1,-2.74% (inactive)
2,O=C1OC2(c3ccccc31)c1cc(I)c(O)c(I)c1Oc1c2cc(I)c(O)c1I,-13.1% (inactive)
3,CCOCCn1c(C2CCN(CCc3ccc(C(C)(C)C(=O)O)cc3)CC2)nc2ccccc21,18.2% (inactive)
4,O=C(Oc1ccccc1)c1cccc(C(=O)Oc2ccccc2)c1,6.29% [at 116 µM] (inactive)
5,CCc1cc2cc(OC)c(OC)cc2c(Cc2ccccc2)n1,8.29% (inactive)
6,CCOc1ncc(F)c(=O)[nH]1,10.3% (inactive)
7,COCCOCC(OC)OC,0.459% (inactive)
8,O=C(O)c1ccc(OCCN2CCCCC2)cc1,6.87% (inactive)
9,Oc1ccccc1,-3.43% (inactive)
10,O=C(OCCN1CCOCC1)c1cccnc1Nc1cccc(C(F)(F)F)c1,-4.36% (inactive)
11,O=C(O)c1ccccc1Nc1cc(Cl)ccc1C(=O)O,-14.1% [at 25.3 µM] (inactive)
12,COc1ccc2cc(C=O)ccc2c1,-11.7% (inactive)
13,COc1ccc2c(c1)c(CC(=O)OC/C=C(\C)CC/C=C(\C)CCC=C(C)C)c(C)n2C(=O)c1ccc(Cl)cc1,-4.34% (inactive)
14,O=C(O)[C@@H](O)[C@H](O)[C@H](O)[C@@H](O)C(=O)O,14.1% (inactive)
15,CNC(=O)c1c(I)c(NC(C)=O)c(I)c(C(=O)O)c1I,5.89% (inactive)
16,NCC[C@H](O)C(=O)N[C@@H]1C[C@H](N)[C@@H](O[C@H]2O[C@H](CN)[C@@H](O)[C@H](O)[C@@H]2O)[C@H](O)[C@@H]1O[C@H]1O[C@H](CO)[C@@H](O)[C@H](N)[C@@H]1O,16.7% [at 0.462 µM] (inactive)
17,CN(C)CCOC1=Cc2ccccc2Sc2ccc(Cl)cc21,-0.702% (inactive)
18,CCCCC(CC)CNC(=O)CC(C)OC(=O)CCC(=O)O (centres undefined),4.06% (inactive)
19,C[C@@H]1CCC[C@H](C)N1CCCC(O)(c1ccccc1)c1ccccn1 (some centres undefined),-0.253% (inactive)

row,SMILES,"activity change, negative = cytotoxicity"
1,C=CCOc1cc(Cl)ccc1C(=O)NCCN(CC)CC,2.29% (inactive)
2,Cc1onc(-c2ccccc2)c1C(=O)Cl,6.46% (inactive)
3,CCCCCCOC(=O)NC(=N)c1ccc(NCc2nc3cc(C(=O)N(CCC(=O)OCC)c4ccccn4)ccc3n2C)cc1,3.53% (inactive)
4,CCN1CCN(C(=O)N[C@@H](C(=O)N[C@@H]2C(=O)N3[C@@H]2SC(C)(C)[C@H]3C(=O)O)c2ccccc2)C(=O)C1=O,10.4% (inactive)
5,Nc1nc2ccccc2n1Cc1ccc(F)cc1,-2.75% (inactive)
6,Oc1ccc(CCNCCCCCCNCCc2ccccc2)cc1O,-1.04% (inactive)
7,CCOC(=O)c1cc(=O)c2c(OCC(COc3cccc4oc(C(=O)OCC)cc(=O)c34)OC(=O)[C@@H](N)CCCCN)cccc2o1,11.1% (inactive)
8,CC(C)C(=O)Nc1cccc(C(F)(F)F)c1,4.95% (inactive)
9,C=C(C)C(=O)OCC(O)CO (centres undefined),2.79% (inactive)
10,CCCCN(CCN(CCCC)C(=O)N1CCOCC1)C(=O)N1CCOCC1,-2.1% (inactive)
11,CC(Oc1c(Cl)cccc1Cl)C1=NCCN1 (centres undefined),6.57% (inactive)
12,CC(=O)OC/C=C(C)/C=C/C=C(C)/C=C/C1=C(C)CCCC1(C)C,-0.299% (inactive)
13,CC(C)(C)CC(=O)OCC(=O)[C@@]1(O)CC[C@H]2[C@@H]3CCC4=CC(=O)C=C[C@]4(C)[C@H]3[C@@H](O)C[C@@]21C,-2.35% (inactive)
14,Cc1ccc(/C=N/n2c(-c3ccccc3)csc2=S)cc1,-3.07% (inactive)
15,CO[C@@H]1[C@@H](O[C@@H]2O[C@H](C)[C@@H](O[C@H]3C[C@@](C)(O)[C@@H](O)[C@H](C)O3)[C@H](N(C)C)[C@H]2O)[C@@H](CC=O)C[C@@H](C)[C@@H](O[C@@H]2CC[C@H](N(C)C)[C@@H](C)O2)/C=C/C=C/C[C@@H](C)OC(=O)C[C@H]1OC(C)=O,-2.16% (inactive)
16,N#CSCC(=O)O,7.8% (inactive)
17,Cc1ccc(CCn2c3c(c4cc(Cl)ccc42)CN(C)CC3)cn1,4.58% (inactive)
18,CO/N=C(/C(=O)N[C@@H]1C(=O)N2C(C(=O)OCOC(=O)C(C)(C)C)=C(C)CS[C@H]12)c1csc(N)n1,0.981% (inactive)
19,CC(C)Cc1ccc(C(C)C(=O)OCc2ccccn2)cc1 (centres undefined),-1.5% (inactive)

# Tested on: Hek293T
# Test: as above
# Settings: Gynecologic cancer cell panel viability, ATPlite luminescence, 48 h, control line for the selectivity index; series mostly up to 57.5 µM; activity change, negative = cytotoxicity: at the top concentration
# Procedure, shortened: as §1
row,SMILES,"activity change, negative = cytotoxicity"
1,O=C1OC2(c3ccccc31)c1cc(I)c(O)c(I)c1Oc1c2cc(I)c(O)c1I,-9.8% (inactive)
2,CCOCCn1c(C2CCN(CCc3ccc(C(C)(C)C(=O)O)cc3)CC2)nc2ccccc21,23.8% (inactive)
3,CCc1cc2cc(OC)c(OC)cc2c(Cc2ccccc2)n1,3.04% (inactive)
4,CCOc1ncc(F)c(=O)[nH]1,-2.56% (inactive)
5,COCCOCC(OC)OC,11.2% (inactive)
6,O=C(O)c1ccc(OCCN2CCCCC2)cc1,6.56% (inactive)
7,Oc1ccccc1,-0.504% (inactive)
8,O=C(OCCN1CCOCC1)c1cccnc1Nc1cccc(C(F)(F)F)c1,4.29% (inactive)
9,O=C(O)c1ccccc1Nc1cc(Cl)ccc1C(=O)O,0.43% [at 25.3 µM] (inactive)
10,COc1ccc2cc(C=O)ccc2c1,-5.4% (inactive)
11,COc1ccc2c(c1)c(CC(=O)OC/C=C(\C)CC/C=C(\C)CCC=C(C)C)c(C)n2C(=O)c1ccc(Cl)cc1,1.93% (inactive)
12,O=C(O)[C@@H](O)[C@H](O)[C@H](O)[C@@H](O)C(=O)O,9.55% (inactive)
13,CNC(=O)c1c(I)c(NC(C)=O)c(I)c(C(=O)O)c1I,0.306% (inactive)
14,NCC[C@H](O)C(=O)N[C@@H]1C[C@H](N)[C@@H](O[C@H]2O[C@H](CN)[C@@H](O)[C@H](O)[C@@H]2O)[C@H](O)[C@@H]1O[C@H]1O[C@H](CO)[C@@H](O)[C@H](N)[C@@H]1O,1.79% [at 0.462 µM] (inactive)
15,O=C1Cc2cc(Cl)ccc2N1,3.12% (inactive)
16,CN(C)CCOC1=Cc2ccccc2Sc2ccc(Cl)cc21,-7.43% (inactive)
17,CCCCC(CC)CNC(=O)CC(C)OC(=O)CCC(=O)O (centres undefined),6.32% (inactive)
18,C[C@@H]1CCC[C@H](C)N1CCCC(O)(c1ccccc1)c1ccccn1 (some centres undefined),3.23% (inactive)

row,SMILES,"activity change, negative = cytotoxicity"
1,O=C1CCCc2c(O)cccc21,-5.88% (inactive)
2,C=CCOc1cc(Cl)ccc1C(=O)NCCN(CC)CC,5.2% (inactive)
3,Cc1onc(-c2ccccc2)c1C(=O)Cl,-4.05% (inactive)
4,CCN1CCN(C(=O)N[C@@H](C(=O)N[C@@H]2C(=O)N3[C@@H]2SC(C)(C)[C@H]3C(=O)O)c2ccccc2)C(=O)C1=O,1.93% (inactive)
5,Oc1ccc(CCNCCCCCCNCCc2ccccc2)cc1O,-0.113% (inactive)
6,CCOC(=O)c1cc(=O)c2c(OCC(COc3cccc4oc(C(=O)OCC)cc(=O)c34)OC(=O)[C@@H](N)CCCCN)cccc2o1,10.3% (inactive)
7,CC(C)C(=O)Nc1cccc(C(F)(F)F)c1,5.51% (inactive)
8,C=C(C)C(=O)OCC(O)CO (centres undefined),11.4% (inactive)
9,CCCCN(CCN(CCCC)C(=O)N1CCOCC1)C(=O)N1CCOCC1,-20.8% (inactive)
10,CC(Oc1c(Cl)cccc1Cl)C1=NCCN1 (centres undefined),-12.8% (inactive)
11,CC(=O)OC/C=C(C)/C=C/C=C(C)/C=C/C1=C(C)CCCC1(C)C,-3.4% (inactive)
12,CC(C)(C)CC(=O)OCC(=O)[C@@]1(O)CC[C@H]2[C@@H]3CCC4=CC(=O)C=C[C@]4(C)[C@H]3[C@@H](O)C[C@@]21C,-1.76% (inactive)
13,Cc1ccc(/C=N/n2c(-c3ccccc3)csc2=S)cc1,5.51% (inactive)
14,CO[C@@H]1[C@@H](O[C@@H]2O[C@H](C)[C@@H](O[C@H]3C[C@@](C)(O)[C@@H](O)[C@H](C)O3)[C@H](N(C)C)[C@H]2O)[C@@H](CC=O)C[C@@H](C)[C@@H](O[C@@H]2CC[C@H](N(C)C)[C@@H](C)O2)/C=C/C=C/C[C@@H](C)OC(=O)C[C@H]1OC(C)=O,-29.8% (inactive)
15,N#CSCC(=O)O,1.56% (inactive)
16,Cc1ccc(CCn2c3c(c4cc(Cl)ccc42)CN(C)CC3)cn1,-18.7% (inactive)
17,CO/N=C(/C(=O)N[C@@H]1C(=O)N2C(C(=O)OCOC(=O)C(C)(C)C)=C(C)CS[C@H]12)c1csc(N)n1,26.8% (inactive)
18,CC(C)Cc1ccc(C(C)C(=O)OCc2ccccn2)cc1 (centres undefined),-24.7% (inactive)
